Measurements from the supplement of paper PMC6555819.

How the values were obtained:
Test in all cases: PBM binding z-score (relative to random genomic background probes); higher = stronger binding; sequences stand for … in GC…GCGATTGACAGCGTAGAATGAAGG
[1] = tested on: FXR:RXRa (NR concentration 270 nM, RXRa partner concentration 90 nM)
In short: (§1)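 Probes were double-stranded and carried 34-nt variable regions with direct-repeat seeds, single-nucleotide variants, half-site ablations and random human genomic background sequences, printed on custom Agilent 4×180K protein-binding microarrays. Arrays were incubated 1 h with ligand-free nuclear receptor dimers in PBS pH 7.4, 2% milk, 0.02% Triton X-100, 1 mM DTT, 0.2 mg/mL BSA and 0.4 mg/ml salmon testes DNA. Antibodies against each partner (one per run) detected binding, and scanned fluorescence was regression-normalized. Binding z-scores use the random background probes as reference.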

[2] = tested on: LXRa:RXRa (NR concentration 270 nM, RXRa partner concentration 90 nM)
In short: as §1

[3] = tested on: LXRa homodimer (NR concentration 270 nM)
In short: as §1

[4] = tested on: LXRb:RXRa (NR concentration 270 nM, RXRa partner concentration 90 nM)
In short: as §1

[5] = tested on: LXRb homodimer (NR concentration 270 nM)
In short: as §1

[6] = tested on: PPARa:RXRa (NR concentration 270 nM, RXRa partner concentration 90 nM)
In short: as §1

[7] = tested on: PPARg:RXRa (NR concentration 180 nM, RXRa partner concentration 90 nM)
In short: as §1

[8] = tested on: PPARg:RXRa 270nM:90nM, anti-RXR (NR concentration 270 nM, RXRa partner concentration 90 nM)
In short: as §1

[9] = tested on: PPARg:RXRa 30nM:10nM, anti-RXR (NR concentration 30 nM, RXRa partner concentration 10 nM)
In short: as §1

[10] = tested on: PPARg:RXRa 90nM:30nM, anti-RXR (NR concentration 90 nM, RXRa partner concentration 30 nM)
In short: as §1

[11] = tested on: PPARg:RXRa DBDmut IVT, anti-RXR (DBD mutation: RXRa K156A/R161A, NR concentration 270 nM, RXRa partner concentration 90 nM)
In short: as §1

[12] = tested on: PPARg:RXRa IVT, anti-PPARg (NR concentration 270 nM, RXRa partner concentration 90 nM)
In short: as §1

[13] = tested on: PPARg DBDmut:RXRa IVT, anti-PPARg (DBD mutation: PPARg1 K132A/R137A, NR concentration 270 nM, RXRa partner concentration 90 nM)
In short: as §1

[14] = tested on: PPARg DBDmut IVT, anti-PPARg (DBD mutation: PPARg1 K132A/R137A, NR concentration 270 nM)
In short: as §1

[15] = tested on: PPARg homodimer (NR concentration 180 nM)
In short: as §1

[16] = tested on: PXR:RXRa (NR concentration 270 nM, RXRa partner concentration 90 nM)
In short: as §1

[17] = tested on: PXR homodimer (NR concentration 270 nM)
In short: as §1

[18] = tested on: RARa:RXR (NR concentration 270 nM, RXRa partner concentration 90 nM)
In short: as §1

[19] = tested on: RARa homodimer (NR concentration 270 nM)
In short: as §1

[20] = tested on: RARb:RXRa (NR concentration 270 nM, RXRa partner concentration 90 nM)
In short: as §1

Sequence	PBM binding z-score [1]	PBM binding z-score [2]	PBM binding z-score [3]	PBM binding z-score [4]	PBM binding z-score [5]	PBM binding z-score [6]	PBM binding z-score [7]	PBM binding z-score [8]	PBM binding z-score [9]	PBM binding z-score [10]	PBM binding z-score [11]	PBM binding z-score [12]	PBM binding z-score [13]	PBM binding z-score [14]	PBM binding z-score [15]	PBM binding z-score [16]	PBM binding z-score [17]	PBM binding z-score [18]	PBM binding z-score [19]	PBM binding z-score [20]
CGTCCATGGTCAATGCTAGGTCAGTGAAAGCATT	0.15	0.428	0.451	0.222	-0.306	0.49	-0.131	-0.408	-0.327	-0.269	0.278	0.623	-0.309	-0.685	0.231	0.368	-0.367	0.816	-0.251	2.17
CGTCCAAGGTCAAAGGTCAGTTAAGAGATGACGG	8.43	6.95	4.02	6.65	2.51	7.44	10.5	8.31	7.4	9.07	3.55	5.71	1.21	-0.205	3.01	6.49	1.86	8.28	1.38	6.2
CCAGACAGGTGAAATGTAACTCAGTCTGGTACGC	0.0255	-0.0223	-0.367	0.217	0.0964	0.949	1.12	1.5	0.324	1.07	1.56	0.99	-0.289	-0.0118	0.686	0.0204	-0.634	0.296	0.296	0.614
ATATGTAGGTTAAGGGTCATTCAAGTTGGTTCGC	5.1	5.2	2.81	4.68	1.33	6.53	11.5	9.66	9.8	10.8	7.49	7.7	1.56	1.82	3.15	5.92	1.73	5.73	1.9	3.79
CCTACTGGGCCAAAGGGCATTGATTCCAATGCTC	0.0219	0.199	-0.482	0.36	-1.02	4.61	10.3	9.18	8.24	9.29	4.36	5.09	0.51	-0.625	1.09	0.249	-0.593	0.757	-0.681	1.59
ACTATTAGTTGAGACGAGGGCAACCGCTAGGTTG	0.861	0.155	-0.0789	0.0826	-0.113	0.374	0.327	0.207	-0.122	0.0431	0.0597	0.177	0.243	0.359	0.0959	1.55	0.226	0.773	0.0804	1.15
TCACATAGGTAAAAGGTGAAAGTCGGTGTGGTAA	1.8	1.56	0.139	1.69	-0.337	4.37	5.76	6.66	5.78	7.03	2.98	3.19	0.93	0.575	1.93	1.81	0.153	3.24	0.922	1.92
